# Reference: PubChem BioAssay (NCI)
# About 79,000 compounds went through this panel and 15% of them were active in at least one assay; those are over-represented in the sample as a whole. A number with no mark means an inactive call. The source made the active and inactive calls. No stated cut-off is given here; in the data, active means growth inhibition above about 70%; inactive means the rest.
# Assay: NCI Yeast Anticancer Drug Screen. Data for the rad50 strain (AID 155);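 further: 0% = growth of vehicle-only cultures of the same strain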
# Conditions: S. cerevisiae rad50 strain growth inhibition; at 50.0 µM (retest, dose inferred, filed as 5.0); active compounds read high
# In short: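 Vehicle-treated cultures provide the reference for the growth inhibition reported for compound-exposed, repair-deficient yeast.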
row,Structure (SMILES),growth inhibition
1,CC(CN(C)C)C(=O)/C=C/c1ccc(Cl)c(Cl)c1 (configuration not stated),3%
2,CCCCCCNCCCNc1c2cc(OC)ccc2nc2cccc([N+](=O)[O-])c12,97% (active)
3,NC(=S)N1N=C2c3ccccc3CC[C@H]2[C@@H]1c1ccc(Cl)cc1,78% (active)
4,C/C(=N/NC(=S)Nc1ccccc1C)c1ccccn1,12%
5,O=C1/C(=C/c2ccc(Cl)c(Cl)c2)CNC/C1=C\c1ccc(Cl)c(Cl)c1,62%
6,CC(C)OP(=O)(OC(C)C)C(=NCCO)NNc1ccc([N+](=O)[O-])cc1,64%
7,N#CCC(=O)N/N=C(\c1ccccc1)C(c1ccccc1)C1(O)C(=O)Nc2c(Cl)ccc(Cl)c21 (configuration not stated),51%
8,CC(C)(CN1CCCCC1)C(=O)CC(SCCS(=O)(=O)O)c1ccccc1 (configuration not stated),7%
9,COC1=CCC23C(=O)C=CC(=O)C2(C1)C(=O)c1ccccc1C3=O (configuration not stated),72% (active)
10,CCCCN(CCCC)c1ccc(N=Nc2ccc(S(=O)(=O)O)cc2)cc1,99% (active)
11,c1ccc2nc3c(nc2c1)sc1ccccc13,78% (active)
12,O=C1c2ccccc2-c2ccc(N=Cc3ccccc3)cc21,51%
13,CNC(=S)N/N=C(/C)CCC/C(C)=N/NC(=S)NC,37%
14,Nc1ccc(/C=C/c2ccc3cccnc3c2)cc1,28%
15,COc1ccc2c3c1OC(C)C31CC(=O)CCC1CC2 (configuration not stated),23%
16,CCOC(=O)Nc1ccc(C)c(NC(=O)OCC)c1,80% (active)
17,CCN(CC)CCNc1ccc2nc(C)n3c4ccc(OC)cc4c(=O)c1c23,95% (active)
18,C[N+](C)([O-])CCCNc1c2ccccc2nc2cccc([N+](=O)[O-])c12,89% (active)

row,Structure (SMILES),growth inhibition
1,O=C(c1cc(=O)c2ccc(O)cc2o1)c1ccc(Cl)cc1Cl,95% (active)
2,CCCNC(=O)OCc1c(COC(=O)NCCC)c(-c2ccc(Cl)c(Cl)c2)n2c1CCC2,42%
3,O=C(Cc1ccccc1)NN1C(=O)C(Cl)C1c1cc(Br)cc(Br)c1O (configuration not stated),94% (active)
4,CCOC(=O)C(Cc1c2ccccc2cc2ccccc12)(NC(C)=O)C(=O)OCC,11%
5,O=[N+]([O-])/C=C/c1cc2ccc3ccccc3c2[nH]1,96% (active)
6,Fc1ccc(Nc2ccc3ccccc3c2)cc1,64%
7,O=S1(=O)CCC2=CC(C(F)(F)F)=CC(C(F)(F)F)=CN21,96% (active)
8,O=C(Cc1ccccc1)NNc1nc(NNC(=O)c2ccncc2)nc(Nc2ccc([N+](=O)[O-])cc2)n1,54%
9,CCCCS/C(=C(/C#N)C(N)=O)c1cc2c([nH]1)CCCC2,30%
10,O=C(O)c1ccccc1C(=O)OC1CCc2ccccc2C1 (configuration not stated),17%
11,CCOC(=O)/C(=C\c1cccc(C)c1)C(C)=O,91% (active)
12,NC(=S)N/N=C1\c2ccccc2CCC1CCC1(O)CCc2ccccc2C1=O (configuration not stated),52%
13,Cc1cccc2c(Cl)c3cccc(C)c3nc12,75% (active)
14,CC(C)OC(=O)NNc1c(Cl)cc(Cl)cc1Cl,28%
15,Nc1ccc2c(c1)C(=O)c1c(F)cccc1-2,78% (active)
16,N#CSCC1COc2ccccc2O1 (configuration not stated),89% (active)
17,Cc1ccc(S(=O)(=O)NC(=O)C2C(=O)CC3(CCCCC3)CC2=O)cc1,25%
18,CC1=NN(C(=O)c2ccccc2O)C(=O)/C1=C/c1ccco1,89% (active)

# Same assay, conditions: S. cerevisiae rad50 strain growth inhibition; at 50.0 µM; active compounds read high
row,Structure (SMILES),growth inhibition
1,CC(CN(C)C)C(=O)/C=C/c1ccc(Cl)c(Cl)c1 (configuration not stated),99.2% (active)
2,CCCCCCNCCCNc1c2cc(OC)ccc2nc2cccc([N+](=O)[O-])c12,94.6% (active)
3,NC(=S)N1N=C2c3ccccc3CC[C@H]2[C@@H]1c1ccc(Cl)cc1,83% (active)
4,C/C(=N/NC(=S)Nc1ccccc1C)c1ccccn1,78% (active)
5,O=C1/C(=C/c2ccc(Cl)c(Cl)c2)CNC/C1=C\c1ccc(Cl)c(Cl)c1,50%
6,CC(C)OP(=O)(OC(C)C)C(=NCCO)NNc1ccc([N+](=O)[O-])cc1,86% (active)
7,N#CCC(=O)N/N=C(\c1ccccc1)C(c1ccccc1)C1(O)C(=O)Nc2c(Cl)ccc(Cl)c21 (configuration not stated),43.8%
8,CC(C)(CN1CCCCC1)C(=O)CC(SCCS(=O)(=O)O)c1ccccc1 (configuration not stated),9.6%
9,COC1=CCC23C(=O)C=CC(=O)C2(C1)C(=O)c1ccccc1C3=O (configuration not stated),65.8%
10,CCCCN(CCCC)c1ccc(N=Nc2ccc(S(=O)(=O)O)cc2)cc1,87.7% (active)
11,c1ccc2nc3c(nc2c1)sc1ccccc13,92.8% (active)
12,O=C1c2ccccc2-c2ccc(N=Cc3ccccc3)cc21,82.5% (active)
13,CNC(=S)N/N=C(/C)CCC/C(C)=N/NC(=S)NC,66.8%
14,Nc1ccc(/C=C/c2ccc3cccnc3c2)cc1,10.8%
15,COc1ccc2c3c1OC(C)C31CC(=O)CCC1CC2 (configuration not stated),7.25%
16,CCOC(=O)Nc1ccc(C)c(NC(=O)OCC)c1,-1.75%
17,CCN(CC)CCNc1ccc2nc(C)n3c4ccc(OC)cc4c(=O)c1c23,-12.5%
18,C[N+](C)([O-])CCCNc1c2ccccc2nc2cccc([N+](=O)[O-])c12,86.8% (active)

row,Structure (SMILES),growth inhibition
1,O=C(c1cc(=O)c2ccc(O)cc2o1)c1ccc(Cl)cc1Cl,86.5% (active)
2,CCCNC(=O)OCc1c(COC(=O)NCCC)c(-c2ccc(Cl)c(Cl)c2)n2c1CCC2,61.9%
3,O=C(Cc1ccccc1)NN1C(=O)C(Cl)C1c1cc(Br)cc(Br)c1O (configuration not stated),97% (active)
4,CCOC(=O)C(Cc1c2ccccc2cc2ccccc12)(NC(C)=O)C(=O)OCC,90.2% (active)
5,O=[N+]([O-])/C=C/c1cc2ccc3ccccc3c2[nH]1,95.8% (active)
6,Fc1ccc(Nc2ccc3ccccc3c2)cc1,91% (active)
7,O=S1(=O)CCC2=CC(C(F)(F)F)=CC(C(F)(F)F)=CN21,95.5% (active)
8,O=C(Cc1ccccc1)NNc1nc(NNC(=O)c2ccncc2)nc(Nc2ccc([N+](=O)[O-])cc2)n1,71.5% (active)
9,CCCCS/C(=C(/C#N)C(N)=O)c1cc2c([nH]1)CCCC2,41.2%
10,O=C(O)c1ccccc1C(=O)OC1CCc2ccccc2C1 (configuration not stated),26.4%
11,CCOC(=O)/C(=C\c1cccc(C)c1)C(C)=O,92.3% (active)
12,NC(=S)N/N=C1\c2ccccc2CCC1CCC1(O)CCc2ccccc2C1=O (configuration not stated),86.8% (active)
13,Cc1cccc2c(Cl)c3cccc(C)c3nc12,75% (active)
14,CC(C)OC(=O)NNc1c(Cl)cc(Cl)cc1Cl,2.75%
15,Nc1ccc2c(c1)C(=O)c1c(F)cccc1-2,90.5% (active)
16,N#CSCC1COc2ccccc2O1 (configuration not stated),88.4% (active)
17,Cc1ccc(S(=O)(=O)NC(=O)C2C(=O)CC3(CCCCC3)CC2=O)cc1,-9.4%
18,CC1=NN(C(=O)c2ccccc2O)C(=O)/C1=C/c1ccco1,87.5% (active)
